According to PubChem BioAssay AID1117319 (Southern Research Institute, 2015):
Out of some 260,000 compounds screened, about 1,500 (0.58%) were called active. About 5% were inconclusive and are not listed.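 The calls were made as follows: active = inhibition above a set limit at one or more doses, reproduced on every date tested; inconclusive = results disagree between test dates, or hit never tested in dose response; inactive = the rest.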 Not all results are given here. Potency and affinity values are given separately.

Target: Virion infectivity factor (Human immunodeficiency virus type 1 group M subtype B (isolate BH10)) + Virion infectivity factor (Human immunodeficiency virus type 1 group M subtype B (isolate BRU/LAI)) + Virion infectivity factor (Human immunodeficiency virus type 1 group M subtype B (isolate PCV12)) + Virion infectivity factor (Human immunodeficiency virus type 1 group M subtype B (isolate HXB2)) + DNA dC->dU-editing enzyme APOBEC-3G (Homo sapiens) (UniProt P69720+P69721+P69722+P69723+Q9HC16)
Test: inhibitors of Vif binding to APOBEC3G peptide, primary screen, biochemical, TR-FRET, GST-Vif 1-94, biotin-A3G peptide, dose response retest (AID 1117319);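 also: Vif residues 1-94 fused to GST binding biotinylated APOBEC3G peptide 110-148; 0% = full assay without inhibitor and 100% = GST in place of GST-Vif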
Conditions: active compounds read high

Structure (SMILES)	inhibition
Cc1nnc(SCC(=O)Nc2ccccc2)n1CCc1ccccc1	-1.11% (inactive)
CC1(C)CC(NS(=O)(=O)c2ccccc2)CC(C)(C)N1	13.5% (inactive)
CC1(C)CC(NC(=O)C(c2ccccc2)c2ccccc2)CC(C)(C)N1	-4.99% (inactive)
CC(C)(C)c1cc(NC(=O)CCSc2nnc3ccccn23)cc(C(C)(C)C)c1	-5.51% (inactive)
O=C1CCC/C1=C/Nc1ccc(Cl)cc1	-0.33% (inactive)
O=C1/C(=C\c2ccc3c(c2)OCO3)CCC/C1=C/c1ccc2c(c1)OCO2	1.07% (inactive)
O=C1CCCC/C1=C/Nc1ccc(C(=O)O)cc1	28.3% (inactive)
O=C1/C(=C/Nc2ccc3c(c2)OCO3)CCc2ccccc21	27.2% (inactive)
CC(C)(C)NC(=O)Cn1c(=O)c(=O)n(Cc2ccccc2)c2ccc(Cl)cc21	-13.9% (inactive)
NS(=O)(=O)c1ccc(NC(=S)N2CCN(c3ccc(Cl)c(Cl)c3)CC2)cc1	-1.39% (inactive)
Cc1ccc(-n2ncc3c(NCc4cccnc4)ncnc32)cc1C	-0.06% (inactive)
CC(=O)Nc1ccc2c(COC(=O)CC3Sc4ccccc4NC3=O)cc(=O)oc2c1 (stereo unspecified)	-2.31% (inactive)
COCCN(C(=O)COC(=O)CCn1c(C)csc1=O)c1c(N)n(Cc2ccccc2)c(=O)[nH]c1=O	3.17% (inactive)
COC(=O)C(N)Cc1ccc(O)c(O)c1 (stereo unspecified)	21.5% (inactive)
COC(=O)[C@@H](N)Cc1ccc(O)cc1	1.26% (inactive)
CC(NC(=O)Cn1cnnn1)C12CC3CC(CC(C3)C1)C2 (stereo unspecified)	-1.37% (inactive)
O=C(Cc1csc(N2CCOCC2)n1)N/N=C/c1ccccc1C(=O)O	6.57% (inactive)
O=C(Cc1csc(N2CCOCC2)n1)N/N=C/c1ccc(Cl)cc1Cl	-5.97% (inactive)
O=C(CCN1CCN(c2ccccc2)CC1)N/N=C/c1ccccc1O	-5.36% (inactive)
COc1ccc(/C=N/NC(=O)CCN2CCN(c3ccccc3)CC2)c(OC)c1OC	8.69% (inactive)
Cc1cccc(NC(=S)NCc2ccc(F)cc2)c1	-7.76% (inactive)
Cc1nn(C)c(Cl)c1C(=O)NCC(=O)O	-8.59% (inactive)
CCN1CCCC1Cn1cnc2c([nH]c3cccc(Cl)c32)c1=O (stereo unspecified)	32.2% (inactive)
Cc1ccc(S(=O)(=O)n2nc(OC(=O)c3ccco3)cc2N)cc1	7.76% (inactive)
COc1ccc(OC)c(NC(=O)COC(=O)c2ccc(S(=O)(=O)N3CCCCC3)cc2)c1	-4.24% (inactive)
COc1ccc(OCCCC(=O)OC(C)C(=O)Nc2ccc(S(N)(=O)=O)cc2)cc1 (stereo unspecified)	1.05% (inactive)
